Experimental data taken from PubChem BioAssay (Tox21).
Results filed as inconclusive are left out. A call without a number means that no potency is given here. The source made the active and inactive calls. Calls come from the whole dose curve; as a rule, active = well fitted cell-killing curve with a large enough effect in the repeat runs; inconclusive = weak or mixed curves, or effect the other way; inactive = no such curve, though single readings can be large or run the other way.

Experiment: qHTS assay to identify small molecule agonists of the farnesoid-X-receptor (FXR) signaling pathway - cell viability counter screen (AID 743218); note: nearly all actives have a fitted effect of over 45% in size
Details: FXR-bla HEK293T viability, CellTiter-Glo luminescence, 16 h; series mostly up to 62.6 µM
Source text: U.S. Tox21 Program National Center for Advancing Translational Sciences [NCATS] NIH Chemical Genomics Center [NCGC] U.S. Environmental Protection Agency [EPA] National Institutes of Environmental Health Sciences [NIEHS] National Toxicology Program [NTP] U.S. Food and Drug Administration [FDA] Tox21 Assay Overview: The farnesoid-X-receptor (FXR), a nuclear hormone receptor, is highly expressed in liver, intestine, kidney and adrenal cortex. Natural ligands of FXR are the bile acids (Cholic acid, Chenodeoxy cholic acid etc). FXR is an important regulator of diverse metabolic pathways, including the bile acid homeostasis, lipid and glucose metabolisms. FXR regulates the expression of target genes by binding either as a monomer or as a heterodimer with the retinoid X receptor (RXR). Numerous studies have reported that FXR exerts protective function during cholestasis, diabetes, liver regeneration, and cancer. To identify compounds that activate FXR signaling, GeneBLAzer FXR-UAS-bla HEK 293T cell line (Invitrogen, Carlsbad, CA) containing a beta-lactamase reporter gene under the control of a UAS response element was used to screen the Tox21 10K compound library. The cytotoxicity of the Tox21 compound library against the FXR-bla cell line was tested in parallel by measuring the cell viability using CellTiter-Glo assay in the same wells.
Tox21 Assay Protocol Summary: FXR-bla cells were dispensed at 5000 cells/5uL/well in 1536-well black wall/clear bottom plates using a Multidrop Combi (Thermo Fisher Scientific, Waltham, MA) dispenser. After the assay plates were incubated at 37 C and 5% CO2 for 5 h, 23 nL of compounds dissolved in DMSO, positive controls or DMSO only was transferred to the assay plate by a Pintool station (Kalypsys, San Diego, CA). The assay plates were incubated at 37C for 16 h. After 1 uL of LiveBLAzerTM B/G FRET substrate was added using a Bioraptr Flying Reagent Dispenser (FRD) workstation (Beckman Coulter, Indianapolis, IN), the plates were incubated at room temperature for 2 h, and fluorescence intensity was measured by an Envision plate reader (PerkinElmer, Shelton, CT). For cell viability readout that measures cytotoxicity, 4uL/well of CellTiter-Glo reagent was added into the assay plates using a Bioraptr FRD. After 30 min incubation at room temperature, the luminescence intensity in the plates was measured using a ViewLux plate reader (PerkinElmer).
With `CCOP(=S)(OCC)Oc1cc(-c2ccccc2)on1` the Potency was “inactive”. With `CC(=O)[C@H]1CC[C@H]2[C@@H]3CC[C@H]4C[C@H](O)CC[C@]4(C)[C@H]3C(=O)C[C@]12C` the Potency was “inactive”. For `O=c1oc2ccccc2c(O)c1C1CCCc2ccccc21` (stereo not given), the Potency was “inactive”. For `[O]=[Cd]`, the Potency was “inactive”. With `COC(=O)c1ccccc1S(=O)(=O)NC(=O)N(C)c1nc(C)nc(OC)n1` the Potency was “inactive”. With `O=C(O)c1cccc(Cl)c1` the Potency was “inactive”. For `CCCSC(=O)Cl`, the Potency was “inactive”. For `O=S(=O)(O)C(F)(F)C(F)(F)C(F)(F)C(F)(F)C(F)(F)C(F)(F)F`, the Potency was “inactive”. For `CCCSP(=S)(OCC)Oc1ccc(Cl)cc1Cl` (stereo not given), the Potency was “inactive”. In the case of `CCC(C)n1c(=O)[nH]c(C)c(Br)c1=O` (stereo not given), the Potency was “inactive”. In the case of `CC1(C)COP(Oc2ccccc2)OC1`, the Potency was “inactive”. With `CN/C(=N\[N+](=O)[O-])NCC1CCOC1` (stereo not given) the Potency was “inactive”. With `CC(C(O)c1ccccc1)N(C)C/C=C/c1ccccc1` (stereo not given) the Potency was “inactive”. In the case of `CNC(=O)Oc1ccc(N(C)C)c(C)c1`, the Potency was “inactive”. With `CCOC(=O)C(c1c(O)c2ccccc2oc1=O)c1c(O)c2ccccc2oc1=O` the Potency was “inactive”. With `[Cl][Sn]([Cl])([Cl])[Cl]` the Potency was “inactive”. In the case of `O=C(CCN1CC1)OCC(CO)(COC(=O)CCN1CC1)COC(=O)CCN1CC1`, the Potency was “inactive”. In the case of `CCCSC(=O)N(CCC)CCC`, the Potency was “inactive”. For `Nc1cc2c3c(c1)C(c1ccccc1)=N[C@@H](NC(=O)c1cccnc1)C(=O)N3CC2`, the Potency was “inactive”. For `Cc1ccccc1CO[C@@H]1C[C@@]2(C(C)C)CC[C@]1(C)O2`, the Potency was “inactive”. For `BrCCCCCCBr`, the Potency was “inactive”. In the case of `O=C(Cc1ccccc1)OCc1ccccc1`, the Potency was “inactive”. In the case of `CNC(=O)Oc1ccccc1C1OCCO1`, the Potency was “inactive”. For `CC1COC2(c3ccccc3Cl)c3cc(Cl)ccc3NC(=O)CN12` (stereo not given), the Potency was “inactive”. With `O=[N+]([O-])c1cccc2c([N+](=O)[O-])cccc12` the Potency was “inactive”. For `CNC(=O)N(C)c1nc2ccccc2s1`, the Potency was “inactive”. With `CCN(Cc1ccc(Cl)nc1)/C(=C/[N+](=O)[O-])NC` the Potency was “inactive”. In the case of `NC1=NC(=O)C(c2ccccc2)O1` (stereo not given), the Potency was “inactive”. With `CC(CCc1ccccc1)NC(C)C(O)c1ccc(O)cc1` (stereo not given) the Potency was “inactive”. With `Cc1nnc2n1-c1sc(CCC(=O)N3CCOCC3)cc1C(c1ccccc1Cl)=NC2` the Potency was “inactive”. For `CCS(=O)(=O)C(C)(C)S(=O)(=O)CC`, the Potency was “inactive”. In the case of `COC(=O)C(c1ccccc1)C1CCCCN1` (stereo not given), the Potency was “inactive”. With `COC(=O)C1=CCCN(C)C1` the Potency was “inactive”. In the case of `Cc1ncsc1CCCl`, the Potency was “inactive”. For `CCCCc1c(C)nc(NCC)[nH]c1=O`, the Potency was “inactive”. For `CNNC`, the Potency was “inactive”. In the case of `Cc1cccc(C#N)c1`, the Potency was “inactive”. For `CCCCOP(=O)(O)OCCCC`, the Potency was “inactive”. For `C[C@H]1CCC[C@H](O)CCCCCc2cc(O)cc(O)c2C(=O)O1`, the Potency was “inactive”. In the case of `O=C(NCO)NCO`, the Potency was “inactive”.
